Assay outcomes (PubChem BioAssay)
Shown are actives, neighbours in structure and some others; about 11% of the full set was active somewhere.
PLK1 PBD inh: qHTS for Inhibitors of PLK1-PDB (polo-like kinase 1 - polo-box domain): Primary Screen; Potency, µM, for inactives: max response, negative = inhibition, hits mostly inhibitors; Serine/threonine-protein kinase PLK1 (Homo sapiens), P53350; AID 720504, 2013; Plk1 PBD binding of FITC phosphopeptide, fluorescence polarization; 360,000 compounds, 2.8% hits; further: series mostly up to about 57 µM; on the % scale 0 is the no-effect control and ±100 the full control effect; nearly all actives have a fitted effect of over 65% in size
HP1b binding inh: HTS for Inhibitors of HP1-beta Chromodomain Interactions with Methylated Histone Tails; Chromobox protein homolog 1 (Homo sapiens), P83916; AlphaScreen HP1-beta / biotin-H3K9me3 peptide binding; Potency, µM (series often up to 114 µM), for inactives: at the top dose activity change, negative = inhibition, actives largely listed as inhibitors; 390,000 compounds, 0.56% hits; further: nearly all actives have a fitted effect of over 70% in size
Target sequence (P83916 whole entry, looked up): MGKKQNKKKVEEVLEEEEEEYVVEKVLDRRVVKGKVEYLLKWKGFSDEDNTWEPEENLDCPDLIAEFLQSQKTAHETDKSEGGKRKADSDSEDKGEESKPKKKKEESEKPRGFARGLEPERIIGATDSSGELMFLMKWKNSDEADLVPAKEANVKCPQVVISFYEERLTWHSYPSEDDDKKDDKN
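HP1-beta protein (50 nM final) preincubated 30 min at room temperature with biotinylated H3(1-18)K9me3 peptide (50 nM) in PBS pH 7.4, 0.01% Tween-20, then compound added for 30 min. AlphaScreen streptavidin donor/nickel chelate acceptor beads (10 ug/mL final), 30 min dark, luminescence read.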
G9a block: qHTS Assay for Inhibitors of Histone Lysine Methyltransferase G9a. Histone-lysine N-methyltransferase EHMT2 (Homo sapiens), Q96KQ7. G9a H3K9 monomethylation, AlphaScreen, 2 h. Potency, µM (highest dose often 102 µM), for the others: top-dose activity, negative = inhibition, actives largely listed as inhibitors. 350,000 compounds, 8.8% hits. AID 504332, 2011; further: on the % scale 0 is the no-effect control and ±100 the full control effect; nearly all actives have a fitted effect of over 75% in size
Target sequence (Q96KQ7 913-1193 limits assumed): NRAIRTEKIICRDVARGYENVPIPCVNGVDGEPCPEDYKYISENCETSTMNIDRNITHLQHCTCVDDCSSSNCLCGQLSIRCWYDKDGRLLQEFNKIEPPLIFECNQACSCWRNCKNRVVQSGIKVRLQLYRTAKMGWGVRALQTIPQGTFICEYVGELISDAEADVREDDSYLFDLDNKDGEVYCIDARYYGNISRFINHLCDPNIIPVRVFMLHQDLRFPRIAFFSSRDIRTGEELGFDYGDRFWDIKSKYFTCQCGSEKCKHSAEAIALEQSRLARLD
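Enzyme 20 nM + cpd, 15 min RT; add b-H3K9 pep 500 nM / SAM 20 uM; 2 h RT; anti-H3K9me1 Ab 0.5 ug/mL + SA donor / anti-rabbit acceptor beads 20 ug/mL each, 10 min; AlphaScreen read.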
VDR inh: Inhibitors of the vitamin D receptor (VDR): qHTS; VDR-SRC2-3 peptide fluorescence polarization, 2 h; Potency, µM, inactives show max response, negative = inhibition, most hits filed as inhibitors; 400,000 compounds, 0.93% hits; AID 504847, 2011; further: on the % scale 0 is the no-effect control and ±100 the full control effect
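Signal is fluorescence polarization, reporting how far test compounds block the interaction of VDR with the SRC2-3 coregulator peptide after a 2 h room-temperature incubation.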
BAZ2B inh: qHTS Assay for Inhibitors of BAZ2B. 360,000 compounds, 4.4% hits. AlphaScreen BAZ2B-H3K14Ac peptide displacement. Bromodomain adjacent to zinc finger domain protein 2B (Homo sapiens), Q9UIF8. Potency, µM (top dose mostly 114 µM), for the others: top-dose activity change, negative = inhibition, actives largely listed as inhibitors; further: on the % scale 0 is the no-effect control and ±100 the full control effect; nearly all actives have a fitted effect of over 60% in size
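BAZ2B (50 nM) with biotin-H3(5-23)K14Ac peptide (50 nM) in PBS pH 7.4, 0.01% Tween-20, preformed 30 min, then compound 30 min at room temperature; top concentration 110uM. AlphaScreen streptavidin donor/nickel chelate acceptor beads (10 ug/mL final), 20 min dark, signal read.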
JMJD2A Tudor inh: qHTS Assay for Inhibitors of JMJD2A-Tudor Domain. Lysine-specific demethylase 4A (Homo sapiens), O75164. AlphaScreen JMJD2A-Tudor / H3K4me3 peptide binding. Potency, µM (series often up to 114 µM), for inactives: at the top dose activity change, negative = inhibition, most hits filed as inhibitors. 390,000 compounds, 4.4% hits; further: on the % scale 0 is the no-effect control and ±100 the full control effect; nearly all actives have a fitted effect of over 50% in size
* hit, by the source's call; ? = inconclusive; . = no result shown; [ ] = remark or other dose. The call rests on the fitted dose curve; in most records, active means well fitted curve in the direction sought with a large enough effect; inconclusive means small, poorly fitted or top-dose-only effect, or another doubt; inactive means no such curve, though single readings can be large; an effect the other way counts as inactive or inconclusive. Potency means the concentration at half of the fitted maximal effect.

SMILES	PLK1 PBD inh	HP1b binding inh	G9a block	VDR inh	BAZ2B inh	JMJD2A Tudor inh
O=c1/c(=C/c2ccco2)sc2n1CN(c1ccccc1)CN=2	-13%	0%	13µM*	-12%	-6%	-18%
CCn1c2ccccc2c2cc(NC(=O)c3ccc(=O)oc3)ccc21	?	20%	45µM*	9%	?	-9%
COc1ccc(NS(=O)(=O)c2ccc(OCC(=O)N3CCOCC3)cc2)cc1	-6%	15%	2%[59 µM]	9%	5%	4%
S=C(Nc1cccnc1)NC1CCCC1	?	-14%	16µM*	-4%	3%	-24%
CCCCOC(=O)c1ccc(Nc2nnc(-n3nc(C)cc3C)c3ccccc23)cc1	.	52%	33%[59 µM]	-5%	-4%	-13%
Nc1c(Cl)cc(C(=O)NC2CC2)cc1Cl	-23%	17%	.	25%	.	-4%
CCOc1ccc(-c2cn3c(n2)sc2cc(C(=O)NCCCN4CCCCC4)ccc23)cc1	.	39%	2%[59 µM]	-8%	-29%	-13%
O=c1ccn([C@@H]2O[C@H](COP(=O)(O)O)[C@@H](O)[C@H]2O)c(=O)[nH]1	.	.	32%[59 µM]	-2%	.	.
COCCCNc1oc(COc2ccc(Cl)cc2Cl)nc1C#N	?	-24%	32µM*	?	-37%	?
O=C(COC(=O)/C=C/c1cccc(Cl)c1)NC1CCCC1	0%	51%	20%[59 µM]	-16%	-5%	1%
COc1ccc(NC2CCCN(C(=O)c3ccc4[nH]c(C)c(C)c4c3)C2)cc1OC (stereo not given)	-3%	-8%	.	2%	45µM*	?
Cn1c(CNC(=O)CSc2nc(-c3cccc(Cl)c3)nc3cc(=O)[nH]n23)nc2ccccc21	.	76%	61%[59 µM]	5%	20%	-4%
O=C(Cn1sc2ccccc2c1=O)Nc1ccc(F)cc1	3µM*	.	.	.	.	.
COc1cc2nc(C)sc2cc1SC	24µM*	?	20%[59 µM]	?	29%	?
FC(F)(F)c1ccc(-c2n[nH]c(=S)o2)nc1	-4%	66%	40µM*	?	-13%	0%
CC(=O)NC(CC(=O)NCCN1C(=O)S/C(=C\c2ccccc2)C1=O)c1ccccc1 (stereo not given)	-8%	21%	56µM*	4%	-3%	-16%
CC(Oc1ccc(Cl)cc1Cl)C(=O)Nc1cccc(O)c1 (stereo not given)	-3%	43%	?	7%	-21%	-5%
CC(=O)Nc1nnc(-c2ccco2)o1	-5%	8%	7%	-14%	?	4µM*
O=C(CSc1nc(C2CC2)n(-c2ccccc2)n1)NCc1ccco1	-3%	-2%	-10%[12.7 µM]	4%	-7%	-24%
Cc1nonc1-c1csc(N)n1	4%	33%	5%	-13%	0%	15%
CCC(Sc1nc2nccnc2c(=O)n1Cc1ccc(Cl)cc1)C(=O)NC1CCCCC1 (stereo not given)	.	28%	10%[59 µM]	10%	4%	-12%
COc1ccc(CC(=O)NNC2=Nc3cccc4cccc2c34)cc1OC	5%	58%	5%	-18%	-11%	2%
CCOC(=O)C(Nc1ccc2ccccc2c1)C(=O)OCC	-30%	-35%	2µM*	-5%	50µM*	?
Cc1ccc(Cn2nnc3c(=O)n(CC(=O)c4ccccc4)cnc32)cc1	-7%	25%	-22%	13%	-7%	-15%
Cc1[nH]c2c([N+](=O)[O-])cccc2c1C	-2%	-28%	.	4%	20%	?
Cc1nc(SCC(=O)NC2CCS(=O)(=O)C2)c2c3c(sc2n1)CCCC3 (stereo not given)	-20%	20%	50µM*	-18%	4%	-11%
